Assay results taken from PubChem BioAssay (Tox21).
Values joined by “and” are separate entries in the source; they are usually repeats but may differ in a detail not shown here. Equal values may be shown once. Records with an inconclusive call do not appear. A structure can be active in one record and inactive in another. Active and inactive are the calls of the source. Calls follow the shape of the dose curve; as a rule, active = well fitted curve in the direction sought with a large enough effect in the repeat runs; inconclusive = weak or mixed curves; inactive = no such curve, though single readings can be large; an effect the other way counts as inactive or inconclusive.

Legend:
[1] = target: Cytochrome P450 2C19 (Homo sapiens) (UniProt P33261); assay: Cytochrome P450 Family 2 Subfamily C Member 19 (CYP2C19) small molecule antagonists: luciferase reporter qHTS assay (AID 1671197); also: nearly all actives have a fitted effect of over 65% in size; as to activity change, negative = inhibition: series mostly up to about 120 µM
Chain of Cytochrome P450 2C19 (Homo sapiens) (P33261 whole entry, looked up): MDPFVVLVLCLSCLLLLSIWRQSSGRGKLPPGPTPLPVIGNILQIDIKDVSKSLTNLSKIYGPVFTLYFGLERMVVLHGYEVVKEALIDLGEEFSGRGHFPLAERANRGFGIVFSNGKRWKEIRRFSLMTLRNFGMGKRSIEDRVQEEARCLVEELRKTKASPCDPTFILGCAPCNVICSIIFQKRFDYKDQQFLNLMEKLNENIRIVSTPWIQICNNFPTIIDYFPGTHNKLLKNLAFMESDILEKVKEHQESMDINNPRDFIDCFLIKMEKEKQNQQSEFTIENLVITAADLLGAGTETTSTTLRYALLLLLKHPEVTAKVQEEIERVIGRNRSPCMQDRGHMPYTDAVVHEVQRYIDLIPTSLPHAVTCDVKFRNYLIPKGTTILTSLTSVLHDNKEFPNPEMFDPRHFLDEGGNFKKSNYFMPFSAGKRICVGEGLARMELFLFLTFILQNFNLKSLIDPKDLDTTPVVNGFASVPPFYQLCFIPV
Procedure, shortened: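 Luminescent readout of CYP2C19 activity: luciferin product detected 20 min after adding detection reagent. Before that, compound and enzyme-substrate mix preincubated 10 min at room temperature; NADPH-regenerating system started a 1 h, 37C reaction. Ketoconazole as positive control.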

[2] = target: Cytochrome P450 2C9 (Homo sapiens) (UniProt P11712); assay: Cytochrome P450 Family 2 Subfamily C Member 9 (CYP2C9) small molecule antagonists: luciferase reporter qHTS assay (AID 1671198); also: nearly all actives have a fitted effect of over 50% in size; as to activity change, negative = inhibition: series mostly up to about 120 µM
Chain of Cytochrome P450 2C9 (Homo sapiens) (P11712 whole entry, looked up): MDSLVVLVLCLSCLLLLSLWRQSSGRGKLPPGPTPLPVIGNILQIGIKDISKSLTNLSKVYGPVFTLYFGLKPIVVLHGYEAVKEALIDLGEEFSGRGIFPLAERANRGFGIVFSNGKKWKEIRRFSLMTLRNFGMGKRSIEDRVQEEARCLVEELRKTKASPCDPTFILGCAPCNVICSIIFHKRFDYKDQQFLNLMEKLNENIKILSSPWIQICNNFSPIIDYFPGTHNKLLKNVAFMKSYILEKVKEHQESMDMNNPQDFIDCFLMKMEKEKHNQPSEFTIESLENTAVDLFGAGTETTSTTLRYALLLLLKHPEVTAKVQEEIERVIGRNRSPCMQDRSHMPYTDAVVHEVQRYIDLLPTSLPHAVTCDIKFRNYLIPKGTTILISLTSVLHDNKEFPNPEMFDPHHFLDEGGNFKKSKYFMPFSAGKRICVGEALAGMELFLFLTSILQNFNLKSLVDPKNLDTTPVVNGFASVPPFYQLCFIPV
Procedure, shortened: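 P450-Glo proluciferin substrate with CYP2C9 enzyme; 10 min RT preincubation, then NADPH regeneration 1 h at 37C; luciferin detection reagent 20 min RT, luminescence in relative luminescence units.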

[3] = target: Cytochrome P450 1A2 (Homo sapiens) (UniProt P05177); assay: Cytochrome P450 Family 1 Subfamily A Member 2 (CYP1A2) small molecule antagonists: luciferase reporter qHTS assay (AID 1671199); also: nearly all actives have a fitted effect of over 50% in size; as to activity change, negative = inhibition: series mostly up to about 120 µM
Chain of Cytochrome P450 1A2 (Homo sapiens) (P05177 whole entry, looked up): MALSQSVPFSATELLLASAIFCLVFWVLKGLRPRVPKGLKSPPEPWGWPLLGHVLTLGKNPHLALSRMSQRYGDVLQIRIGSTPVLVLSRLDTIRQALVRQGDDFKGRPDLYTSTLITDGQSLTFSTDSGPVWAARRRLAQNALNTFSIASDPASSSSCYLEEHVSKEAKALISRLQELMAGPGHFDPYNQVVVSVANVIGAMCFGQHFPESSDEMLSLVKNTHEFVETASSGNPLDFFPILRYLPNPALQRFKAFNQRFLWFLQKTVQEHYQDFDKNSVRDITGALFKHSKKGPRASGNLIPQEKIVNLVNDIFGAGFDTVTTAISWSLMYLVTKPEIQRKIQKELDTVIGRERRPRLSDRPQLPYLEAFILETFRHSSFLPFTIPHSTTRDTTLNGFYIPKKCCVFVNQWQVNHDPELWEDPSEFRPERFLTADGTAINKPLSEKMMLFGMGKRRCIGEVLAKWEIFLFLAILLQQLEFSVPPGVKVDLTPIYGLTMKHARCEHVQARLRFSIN
Procedure, shortened: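 Enzymatic CYP1A2 assay, human, luminescent: 10 min compound–enzyme–substrate preincubation, 1 h NADPH-dependent turnover, 20 min detection step, room temperature throughout. Reduced light indicates lower CYP1A2 activity.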

[4] = target: Voltage-gated inwardly rectifying potassium channel KCNH2 (Homo sapiens) (UniProt Q12809); assay: Human Ether-a-go-go-Related Gene (hERG) channel small molecule antagonists: fluorescence cell-based qHTS assay (AID 1671200); also: nearly all actives have a fitted effect of over 50% in size;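 as to activity change, negative = inhibition: hERG-expressing U2OS cells given a thallium stimulus after FluxOR II dye loading; series mostly up to about 77 µM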
Chain of Voltage-gated inwardly rectifying potassium channel KCNH2 (Homo sapiens) (Q12809 whole entry, looked up): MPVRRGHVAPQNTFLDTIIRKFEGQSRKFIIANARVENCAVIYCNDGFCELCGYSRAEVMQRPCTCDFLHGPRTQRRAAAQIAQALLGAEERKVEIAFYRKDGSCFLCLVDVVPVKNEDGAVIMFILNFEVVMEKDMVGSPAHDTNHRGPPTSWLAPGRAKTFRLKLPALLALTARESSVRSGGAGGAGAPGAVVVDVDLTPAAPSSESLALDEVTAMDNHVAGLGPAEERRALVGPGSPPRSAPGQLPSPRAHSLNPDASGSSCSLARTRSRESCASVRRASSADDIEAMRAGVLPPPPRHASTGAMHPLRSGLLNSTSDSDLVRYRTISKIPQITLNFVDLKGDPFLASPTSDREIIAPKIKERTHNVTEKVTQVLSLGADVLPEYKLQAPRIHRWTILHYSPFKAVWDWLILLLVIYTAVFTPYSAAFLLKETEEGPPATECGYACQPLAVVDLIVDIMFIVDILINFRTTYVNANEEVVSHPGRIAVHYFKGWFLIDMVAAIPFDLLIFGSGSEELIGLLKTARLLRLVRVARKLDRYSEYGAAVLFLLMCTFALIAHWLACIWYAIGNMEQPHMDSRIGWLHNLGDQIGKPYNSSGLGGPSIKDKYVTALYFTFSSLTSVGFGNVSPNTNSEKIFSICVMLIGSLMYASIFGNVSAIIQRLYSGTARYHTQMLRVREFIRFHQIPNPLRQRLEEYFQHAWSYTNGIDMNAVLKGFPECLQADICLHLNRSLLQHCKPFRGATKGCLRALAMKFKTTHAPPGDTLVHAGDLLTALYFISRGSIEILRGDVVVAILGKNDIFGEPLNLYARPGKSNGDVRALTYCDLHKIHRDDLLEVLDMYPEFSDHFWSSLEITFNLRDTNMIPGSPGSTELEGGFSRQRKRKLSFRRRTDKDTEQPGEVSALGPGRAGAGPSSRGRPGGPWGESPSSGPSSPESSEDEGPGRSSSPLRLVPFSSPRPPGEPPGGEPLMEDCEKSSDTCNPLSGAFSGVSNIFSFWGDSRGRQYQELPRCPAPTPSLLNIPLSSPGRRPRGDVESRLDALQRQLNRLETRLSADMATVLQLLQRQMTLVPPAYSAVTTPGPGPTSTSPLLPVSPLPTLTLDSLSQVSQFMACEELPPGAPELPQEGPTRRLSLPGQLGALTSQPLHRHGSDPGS
Procedure, shortened: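 Cell line hERG-U2OS; dye FluxOR II, 1 h RT dark; Tl+ stimulus; ex 480/em 540 nm, read each second for 2 min.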

[5] = target: Cytochrome P450 3A4 (Homo sapiens) (UniProt P08684); assay: Cytochrome P450 Family 3 Subfamily A Member 4 (CYP3A4) small molecule antagonists: luciferase reporter qHTS assay (AID 1671201); also: nearly all actives have a fitted effect of over 50% in size; as to activity change, negative = inhibition: series mostly up to about 120 µM
Chain of Cytochrome P450 3A4 (Homo sapiens) (P08684 whole entry, looked up): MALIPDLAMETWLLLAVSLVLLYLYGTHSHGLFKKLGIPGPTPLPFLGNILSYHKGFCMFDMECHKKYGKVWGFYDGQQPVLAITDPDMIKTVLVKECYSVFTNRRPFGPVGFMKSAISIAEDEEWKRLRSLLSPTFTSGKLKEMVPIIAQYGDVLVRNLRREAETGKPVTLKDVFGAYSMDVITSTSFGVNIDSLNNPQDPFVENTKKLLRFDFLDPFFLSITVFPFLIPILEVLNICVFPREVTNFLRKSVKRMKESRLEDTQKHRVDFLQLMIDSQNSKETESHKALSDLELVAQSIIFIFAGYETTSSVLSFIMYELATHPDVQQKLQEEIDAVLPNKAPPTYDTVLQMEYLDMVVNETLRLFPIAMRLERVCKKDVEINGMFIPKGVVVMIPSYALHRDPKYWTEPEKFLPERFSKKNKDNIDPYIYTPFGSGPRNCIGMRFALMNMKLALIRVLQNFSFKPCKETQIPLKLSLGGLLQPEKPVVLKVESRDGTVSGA
Procedure, shortened: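 Room-temperature assay throughout: 10 min compound–enzyme/substrate preincubation, 1 h reaction after NADPH regeneration solution, 20 min detection. Luciferin formed from proluciferin substrate is quantified by luminescence.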
% is scaled to controls: 0 for no effect and ±100 for the full control effect; potency is read from the fitted curve at half-maximal effect.

| Compound | Potency [1] | Potency [2] | Potency [3] | Potency [4] | Potency [5] | activity change, negative = inhibition [4] | activity change, negative = inhibition [5] |
| --- | --- | --- | --- | --- | --- | --- | --- |
| Cc1cc(O)c(C(C)(C)C)cc1Sc1cc(C(C)(C)C)c(O)cc1C | 0.398 µM (active) | 2.51 µM (active) | 39.8 µM (active) | inactive | 5.63 µM (active) |  |  |
| [O-][n+]1ccccc1SSc1cccc[n+]1[O-] | 0.536 µM (active) | 1.51 µM (active) | 2.81 µM (active) |  |  | 14% [at 15.8 µM] (inactive) | 7.02% [at 23.6 µM] (inactive) |
| Nc1ccc2cc(S(=O)(=O)O)cc(O)c2c1N=Nc1ccccc1C(F)(F)F | 79.6 µM (active) | 63.3 µM (active) | 39.9 µM (active) | inactive | inactive |  |  |
| O=[N+]([O-])c1ccccc1Nc1ccccc1 | 19.9 µM (active) | 39.7 µM (active) | 5 µM (active) | 54.6 µM (active) | inactive |  |  |
| NC(=O)N1C(=O)C(C(=O)c2cc(Cl)cs2)c2cc(F)c(Cl)cc21 (stereo not given) | 79.6 µM (active) | 6.33 µM (active) | 17.8 µM (active) | inactive | 5.03 µM (active) |  |  |
| CC/C(=C(\c1ccc(O)cc1)c1ccc(OCCN(C)C)cc1)c1ccccc1 | 44.9 µM (active) | 71.2 µM (active) | inactive |  | 12.7 µM (active) |  |  |
| CCC1OCC(COc2ccc(Oc3ccccc3)cc2)O1 (stereo not given) | 17.8 µM (active) | 28.3 µM (active) | 25.2 µM (active) |  | inactive |  |  |
| CCCCCCCCn1sc(Cl)c(Cl)c1=O | 6.33 µM (active) | 3.17 µM (active) | 11.2 µM (active) | 12.3 µM (active) | 20 µM (active) |  |  |
| O=C1c2ccccc2Cc2ccccc21 | 9.01 µM (active) | 16 µM (active) | 0.452 µM (active) | inactive | 22.6 µM (active) |  |  |
| CC(C)(C)CC(C)(C)c1ccc(OCCOCC[N+](C)(C)Cc2ccccc2)cc1 | inactive | 79.6 µM (active) and inactive | inactive |  | inactive |  |  |
| CCC(C)Nc1ccc(NC(C)CC)cc1 (stereo not given) | 1.82 µM (active) | 5.12 µM (active) | 40.7 µM (active) | 7.91 µM (active) | 8.12 µM (active) |  |  |
| Oc1ccc(N=Nc2ccccc2)cc1 | 20.3 µM (active) | 36.1 µM (active) | 16.1 µM (active) | inactive | 20.3 µM (active) |  |  |
| O=C1c2c(O)ccc(Nc3ccc(CCO)cc3)c2C(=O)c2c([N+](=O)[O-])ccc(O)c21 | 39.9 µM (active) | 10 µM (active) | 31.7 µM (active) |  | 31.7 µM (active) |  |  |
| CC(C)(C)C1CCC(CC2=C(O)c3ccccc3C(=O)C2=O)CC1 (stereo not given) | inactive | 1.95 µM (active) | inactive | inactive | inactive |  |  |
| CCCCCCCCCCn1cc[n+](CCCCCCCCCC)c1C | 35.6 µM (active) | 40 µM (active) | 71.1 µM (active) | 0.49 µM (active) | 31.8 µM (active) |  |  |
| Cc1cc(C2CCCCC2)n(O)c(=O)c1 | inactive | inactive | inactive | inactive | inactive |  |  |
| Nc1ccc2c3c(cccc13)-c1ccccc1-2 | 18 µM (active) | 32.1 µM (active) | 0.128 µM (active) | inactive | 18 µM (active) |  |  |
| Cc1ccc(O)c2ncccc12 | inactive | inactive | 15.5 µM (active) |  | inactive |  |  |
| CCCCCCCC/C=C\CCCCCCCCOCCO | 46.3 µM (active) | 29.2 µM (active) | inactive |  | 11.6 µM (active) |  |  |
| O=C(Oc1cccc2cccnc12)c1ccccc1 | inactive | inactive | 17.4 µM (active) | inactive | inactive |  |  |
| CCCCCCCCS(=O)C(C)Cc1ccc2c(c1)OCO2 (stereo not given) | 40.7 µM (active) | 1.62 µM (active) | 28.8 µM (active) | 35.4 µM (active) | 5.75 µM (active) |  |  |
| CCCCCOC(=O)CCCC | inactive | inactive | inactive | inactive | inactive |  |  |
| NNc1nc(-c2ccc(N)cc2)cs1 | 79.6 µM (active) | 31.7 µM (active) | 35.6 µM (active) | inactive | 14.2 µM (active) |  |  |
| CCCCCCCCCCCC[N+](C)(C)CCCCCCCCCCCC | 35.6 µM (active) | 22.4 µM (active) | 71 µM (active) |  | 35.6 µM (active) |  |  |
| C=CC(=O)OCCn1c(=O)n(CCOC(=O)C=C)c(=O)n(CCOC(=O)C=C)c1=O | 2.83 µM (active) | 35.6 µM (active) | 39.9 µM (active) | inactive | 0.2 µM (active) |  |  |
| CC(=O)OCC(C)OC(C)=O (stereo not given) | inactive | inactive | inactive | inactive | inactive |  |  |
| O=C(Oc1ccccc1)c1ccccc1C(=O)Oc1ccccc1 | 15.9 µM (active) | 12.6 µM (active) | 5.64 µM (active) |  | inactive |  |  |

| Compound | Potency [1] | Potency [2] | Potency [3] | Potency [4] | Potency [5] | activity change, negative = inhibition [4] | activity change, negative = inhibition [5] |
| --- | --- | --- | --- | --- | --- | --- | --- |
| CCCCC(CC)COP(=O)(O)OCC(CC)CCCC (stereo not given) | 31.8 µM (active) and 31.7 µM (active) | 22.5 µM (active) and 17.8 µM (active) | inactive | inactive | inactive |  |  |
| Cc1cc2c(cc1C(F)(F)F)N(C(=O)Nc1ccc(Oc3cccnc3C)nc1)CC2 | 28.7 µM (active) | 11.4 µM (active) | 72.1 µM (active) | inactive | 20.3 µM (active) |  |  |
| CCCCC(CC)COC(=O)c1ccccc1C(=O)O (stereo not given) | 40.6 µM (active) | 5.91 µM (active) | 54.2 µM (active) | inactive | inactive |  |  |
| CCOC(=O)c1nc(C(Cl)(Cl)Cl)n(-c2ccc(Cl)cc2Cl)n1 | 5.03 µM (active) | 3.17 µM (active) | inactive | 49 µM (active) | inactive |  |  |
| CC[C@H]1O[C@]2(CC[C@@H]1C)C[C@@H]1C[C@@H](C/C=C(\C)C[C@@H](C)/C=C/C=C3\CO[C@@H]4[C@H](O)C(C)=C[C@@H](C(=O)O1)[C@]34O)O2 | 19.8 µM (active) | 12.5 µM (active) | inactive | inactive | 5.59 µM (active) |  |  |
| CCCCCCCC[N+](CCCCCCCC)(CCCCCCCC)CCCCCCCC | 22.4 µM (active) | 35.5 µM (active) | 70.9 µM (active) | 0.69 µM (active) | 1.59 µM (active) |  |  |
| C[n+]1ccn(Cc2ccccc2)c1 | inactive | inactive | inactive | inactive | inactive |  |  |
| Cc1ccc2oc(CN(Cc3ccccc3)C(=O)Nc3c(F)cc(F)cc3F)c(-c3ccc(Cl)cc3)c2c1 | 10.9 µM (active) | 4.34 µM (active) | 54.6 µM (active) | inactive | 2.44 µM (active) |  |  |
| C/C=C1/C(=O)C[C@H]2[C@@H]3CCC4=CC(=O)CC[C@]4(C)[C@H]3CC[C@]12C | 3.98 µM (active) | 31.6 µM (active) | 39.8 µM (active) |  | inactive |  |  |
| c1ccc(CSCc2ccccc2)cc1 | 2.82 µM (active) | 35.5 µM (active) | 31.6 µM (active) |  | inactive |  |  |
| CCCCCCCCCCCCCCCS(=O)(=O)Oc1ccccc1 | 4.36 µM (active) | 1.23 µM (active) | inactive | inactive | inactive |  |  |
| C[C@]12CCC(=O)C=C1CC[C@@H]1[C@@H]2[C@@H](O)C[C@@]2(C)[C@H]1CC[C@]2(O)C(=O)COC(=O)CCC(=O)O | inactive | inactive | inactive | inactive | inactive |  |  |
| CCN(Cc1cccnc1)C(=O)c1cccc(Cl)c1[C@]1(C)C(=O)N(Cc2ccc(OC)cc2OC)c2ccc(Cl)cc21 | 1.32 µM (active) | 1.87 µM (active) | inactive |  | 0.132 µM (active) |  |  |
| COC(=O)c1cc(Cl)ccc1OC | inactive | inactive | 2.88 µM (active) | inactive | inactive |  |  |
| O=c1[nH]cnc2nc[nH]c12 | inactive | inactive |  | inactive | inactive |  |  |
| CCCN(CCC)C(=O)C(CCC(=O)OCCCN1CCN(CCOC(=O)Cc2c(C)n(C(=O)c3ccc(Cl)cc3)c3ccc(OC)cc23)CC1)NC(=O)c1ccccc1 (stereo not given) | 8.71 µM (active) | 4.9 µM (active) |  | 0.301 µM (active) |  |  |  |
| CC(C)C(C)(C)C(C)(C)C(C)(C)S | 39.9 µM (active) | 46.1 µM (active) |  | inactive |  |  |  |
| CC(=O)SC[C@@H](Cc1ccccc1)C(=O)NCC(=O)OCc1ccccc1 | 0.617 µM (active) | 3.47 µM (active) |  | inactive |  |  |  |
| CCCCCCOC(=O)c1ccc(O)cc1 | 11.3 µM (active) and 20 µM (active) | 35.6 µM (active) and 39.9 µM (active) | 11.3 µM (active) and 8.94 µM (active) |  | 79.8 µM (active) and inactive |  |  |
| CCCCCCCCCCC=O | inactive | inactive |  | inactive | inactive |  |  |
| Cc1oc(-c2ccccc2)nc1CCC(=O)c1ccc(CC2SC(=O)NC2=O)cc1 (stereo not given) | 11 µM (active) | 7.76 µM (active) |  | inactive |  |  |  |
| Oc1cccc2cc3cccc(O)c3c(O)c12 | 35.7 µM (active) | inactive |  | inactive | inactive |  |  |
| COc1ccc(C(=O)/C(Br)=C\C(=O)O)cc1 | 35.6 µM (active) | 25.2 µM (active) |  | inactive |  |  |  |
| NC(=NCCCCCCN=C(N)/N=C(\N)Nc1ccc(Cl)cc1)/N=C(\N)Nc1ccc(Cl)cc1 | 22.3 µM (active) [middle of 5 runs] | 25.1 µM (active) [middle of 5 runs] |  | inactive |  |  |  |
| CNC(=O)c1ccccc1 | inactive | inactive |  | inactive | inactive |  |  |
| CC1(C)CCC(C)(C)c2cc(C(=O)Nc3ccc(C(=O)O)cc3)ccc21 | inactive | 71 µM (active) | inactive |  | inactive |  |  |
| Cc1cc(O)c(C(C)(C)C)cc1C(C)(C)C | 17.8 µM (active) | 28.3 µM (active) | 35.6 µM (active) |  | 31.7 µM (active) |  |  |
